KCNQ2 pot: enhances the rat KCNQ2 potassium channel; O88943; CHO-K1 KCNQ2, FluxOR thallium flux fluorescence; hits give high values; B-score at 10 µM; 310,000 tested, 0.54% active; AID 2239;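 active means fluorescence ratio B-score at least 3 SD of library B-scores, with initial fluorescence B-score within 3 of them, cut at about 5.3 in these data; same plate scores as AID 2156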;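 further: B-score of peak minus minimum over baseline fluorescence ratio after K+ and Tl+ stimulus; positive B-score means potentiation of KCNQ2 with more thallium influx and brighter signal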
Target sequence (O88943 whole entry, looked up): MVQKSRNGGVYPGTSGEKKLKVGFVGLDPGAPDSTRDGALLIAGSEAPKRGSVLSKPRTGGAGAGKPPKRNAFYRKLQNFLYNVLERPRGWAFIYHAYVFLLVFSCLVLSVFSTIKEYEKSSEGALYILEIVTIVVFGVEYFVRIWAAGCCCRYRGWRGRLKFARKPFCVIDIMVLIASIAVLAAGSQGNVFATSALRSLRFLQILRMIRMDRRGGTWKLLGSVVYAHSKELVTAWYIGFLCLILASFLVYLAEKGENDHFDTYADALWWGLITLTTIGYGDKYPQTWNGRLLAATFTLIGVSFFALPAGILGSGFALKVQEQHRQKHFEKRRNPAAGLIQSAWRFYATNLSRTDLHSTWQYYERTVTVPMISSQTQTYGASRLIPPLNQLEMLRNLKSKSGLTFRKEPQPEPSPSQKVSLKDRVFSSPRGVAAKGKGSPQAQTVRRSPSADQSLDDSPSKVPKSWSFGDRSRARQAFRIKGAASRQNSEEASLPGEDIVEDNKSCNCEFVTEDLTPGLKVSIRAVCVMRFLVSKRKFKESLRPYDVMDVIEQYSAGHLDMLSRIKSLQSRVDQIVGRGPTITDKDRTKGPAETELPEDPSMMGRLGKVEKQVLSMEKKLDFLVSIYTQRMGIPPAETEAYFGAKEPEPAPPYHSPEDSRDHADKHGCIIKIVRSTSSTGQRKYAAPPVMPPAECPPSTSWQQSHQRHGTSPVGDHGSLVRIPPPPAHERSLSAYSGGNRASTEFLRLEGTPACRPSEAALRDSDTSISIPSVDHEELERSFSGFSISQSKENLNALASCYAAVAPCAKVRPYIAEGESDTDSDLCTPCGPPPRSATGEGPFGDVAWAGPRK
KCNQ2 inh: KCNQ2 (rat) channel inhibition | 310,000 tested, 1.1% active | B-score at 10 µM | CHO-K1 KCNQ2, FluxOR thallium flux, 20 min; hits give low values;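 active means fluorescence ratio B-score at most minus 3 library SDs, with starting brightness B-score within 2 library SDs, cut at about -5.5 in these data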
* marks the source's active call; other numbers are inactive results; i = inactive; / = not tested or not shown. The list is not random: actives were taken first. Their share in the collection is about 1.6%.

SMILES | KCNQ2 pot | KCNQ2 inh
CSc1nnc([C@@H]2CCCN2C(=O)OC(C)(C)C)o1 | / | i
CCCCCCOc1ccc(/C(C)=N/NC2=NCCN2)cc1[N+](=O)[O-] | 0.72 | i
CCOc1cccc(CNCCO)c1OCc1ccc(Cl)cc1Cl | 1 | i
COC(=O)c1ccsc1NS(=O)(=O)c1ccccc1 | 0.02 | i
COc1cc2c(cc1NC(=O)CSc1nnc(Cc3cccs3)n1Cc1ccco1)oc1ccccc12 | / | i
Cc1ccc(CC(=O)NC(C)CCc2ccccc2)cc1 (stereo not drawn) | / | i
CCOC(=O)c1ccc(CNC(=O)c2cc(C(C)(C)C)oc2C)o1 | 0.69 | i
Cc1ccc2c(c1)N(C(=O)CCC(=O)NCc1cccc(Cl)c1)CC(C)O2 (stereo not drawn) | -5.7 | -5.7*
COc1ccccc1NC(=O)c1ccc(COc2ccccc2OC)o1 | / | i
COc1ccc(C(=O)CCN2CCN(c3ccccc3OC)CC2)cc1 | / | i
Cn1cnnc1SCC(=O)NC1CCCC1 | 1.9 | i
O=C1N=C(N2CCCC2)S/C1=C\C=C\c1ccccc1 | 1.2 | i
COc1ccccc1CCNC(=O)c1ccc(Br)s1 | -6.3 | -6.3*
COCCCNC(=O)CNC(=S)N(Cc1ccccc1F)C1CCCCC1 | / | i
CC(C)C[C@H](NC(=O)OC(C)(C)C)c1nnc(SCc2ccccc2)o1 | -6.9 | -6.9*
O=C(Nc1ccc2c(c1)OCCO2)N1CCN(Cc2ccccc2)CC1 | / | i
CO/N=C(/CNC(=O)c1ccc(Cl)cc1Cl)c1ccc(Cl)cc1 | / | i
CSc1nc(Cl)cc(Nc2ccccc2N)n1 | -6 | -6*
CN1/C(=C\C=C(/C#N)C(=O)Nc2ccc(Cl)cc2)C(C)(C)c2ccccc21 | / | i
CCOc1ccc(C(=O)C[n+]2ccccc2C)cc1 | 0.43 | i
COc1ccc(-c2nc(C#N)c(N3CCC(C)CC3)o2)cc1 | / | i
CCNC(=O)C12CCC(C)(c3nc4cc(C)c(C)cc4nc31)C2(C)C (stereo not drawn) | 0.17 | i
O=C(NN1C(=O)/C(=C/c2ccc(O)c(O)c2)SC1=S)c1ccccc1 | / | i
COC(=O)c1ccc([C@H](NC(=O)c2ccco2)[C@]2(C)C[C@H]2C2CCCCC2)cc1 | -6 | -6*
Cc1cnc(C(=O)OC(C)C(=O)Nc2cccc3ccccc23)cn1 (stereo not drawn) | / | i
SMILES | KCNQ2 pot | KCNQ2 inh
O=C(NC1CCCC1)c1ccc2c(c1)N(Cc1ccc(F)cc1)CCS2 | -6.4 | -6.4*
O=C(c1ccco1)n1nc(-c2ccccc2)nc1NCc1ccco1 | 0.1 | i
O=C(NNC(=O)C12CC3CC(CC(C3)C1)C2)c1ccccc1[N+](=O)[O-] | / | i
Cc1nn(CC(=O)Nc2ccc(N3CCOCC3)cc2)c(C)c1Cl | 1.5 | i
CC1CCCN(C(=O)C(Cc2ccccc2)n2cccc2)C1 (stereo not drawn) | -6.5 | -6.5*
COc1ccc(C)cc1NC(=O)C(Sc1nnc(-c2ccncc2)n1-c1ccc(Cl)cc1)c1ccccc1 (stereo not drawn) | -7.9 | -7.9*
COc1ccccc1C(CCNCc1ccc(N(C)C)cc1)c1ccc(OC(C)C)cc1 (stereo not drawn) | / | i
CCN(C(=O)COC(=O)c1ccc(Cl)cc1N)C1CCCCC1 | -6.4 | -6.4*
COc1ccc(N(CC(=O)NCC2CCCO2)S(=O)(=O)c2ccccc2)cc1OC (stereo not drawn) | / | i
COc1cccc(CN2CCNC(=O)C2CC(=O)NCCOc2cccnc2)c1 (stereo not drawn) | / | i
COc1cc(/C=C/c2ccc3cccc(OC)c3n2)c(OC(C)=O)c([N+](=O)[O-])c1 | -5.6 | -5.6*
Cc1ccc(C(c2cc(Br)ccc2O)N2CCSCC2)cc1 (stereo not drawn) | -5.8 | -5.8*
CNC(=S)N(CCCn1ccnc1)Cc1c(F)cccc1Cl | 0.34 | i
Cc1sc2ncnc(SCC(=O)N3CCCCC3)c2c1C | 2.5 | i
COC(=O)c1ccc(/C=N/N2CCN(Cc3ccc(C)cc3C)CC2)cc1 | -7.8 | -7.8*
O=C(c1ccsc1)N1CCCC(Nc2cccc(F)c2)C1 (stereo not drawn) | / | i
Cc1ccc(C(C#N)c2ccc(C(=O)c3ccc(F)cc3)cc2)cc1 (stereo not drawn) | -6.4 | -6.4*
COc1ccc(-c2nc(CS(=O)(=O)CC(=O)NCc3cccc(OC)c3OC)c(C)o2)cc1 | / | i
CNC(=O)CSc1nnc(-c2ccncc2)n1Cc1ccccc1 | / | i
O=C(CSc1nnc(CCc2ccccc2)n1-c1ccc(Cl)cc1)NCc1ccccc1 | -7.4 | -7.4*
COc1ccccc1NS(=O)(=O)c1ccc(-c2cnc(C3CC3)o2)cc1 | / | i
COc1ccc(/C=N/NC(=O)CCc2c(C)n[nH]c2C)cc1O | / | i
Cc1ccc(C)c(OCc2cc(C(=O)N3C[C@@H](C)O[C@@H](C)C3)no2)c1 | 1.4 | i
CCC(CC)C(=O)Oc1c(Sc2ccccc2[N+](=O)[O-])c(C)nn1C(C)(C)C | -6 | -6*
Cc1ccc(C)c2[nH]c(=O)c(CN(Cc3ccco3)C(=O)Nc3ccccc3)cc12 | -5.6 | -5.6*
SMILES | KCNQ2 pot | KCNQ2 inh
COC(=O)c1cn(C(=O)c2ccc(F)cc2)c2ccccc12 | / | i
COc1ccc(C2CC(c3ccccc3)Nc3nc(NC(=O)c4ccco4)nn32)cc1 (stereo not drawn) | 0.64 | i
CCOC(=O)c1ccccc1NC(=O)CSc1nnc(COc2ccccc2C)n1C | -7.1 | -7.1*
COc1ccc(C(=O)Nc2nc(-c3cccs3)cs2)cc1 | 1.4 | i
COc1cc(C(=O)Nc2c(C(=O)O)[nH]c3ccc(Br)cc23)cc(OC)c1OC | 1.3 | i
CCCCCCOC(=O)C(C#N)c1nc2ccccc2nc1N1CCN(C)CC1 (stereo not drawn) | -5.7 | -5.7*
CCOc1ccc(OCCC(=O)N2CCN(S(=O)(=O)c3cccc(F)c3)CC2)cc1 | 0.1 | i
Cc1ccc(C)c(CN2C(=O)NC3(CCCCCC3)C2=O)c1 | 1.2 | i
CS(=O)(=O)N(CC(=O)N1CCc2ccccc2C1)Cc1ccc(Cl)cc1 | -6 | -6*
Cc1cccc(N2CCN(C(=O)c3cc4c(=O)n(C)c5ccccc5c4n3C)CC2C)c1 (stereo not drawn) | -6.1 | -6.1*
CCCCCC[C@@H]([C@@H](C)O)n1cnc2c(N)ncnc21 | 0.81 | i
CCOC(CCNC(=O)c1cn(CC(C)C)c(=O)c2c1c1ccccc1n2C)OCC | / | i
O=C(NN1C(=O)/C(=C/c2cccc(O)c2)SC1=S)c1ccccc1O | -8.3 | -8.3*
CC(C)(C)C1CCC(=O)N(CCSc2ccccc2)CC1 (stereo not drawn) | / | i
CC1=C(C(=O)Nc2ccccc2F)C(c2ccsc2)C2=C(CC(c3ccccc3)CC2=O)N1 (stereo not drawn) | -6.1 | -6.1*
CCn1c(CC(=O)Nc2ccccc2)nnc1SCC(=O)Nc1ccccc1C(=O)OC | 0.48 | i
Cc1ccc(NC(=O)COc2ccc(Br)cn2)cc1 | / | i
N#Cc1ccccc1S(=O)(=O)N1CCN(C(=O)CN2C(=O)NC3(CCCC3)C2=O)CC1 | / | i
CN(c1ccccc1)S(=O)(=O)c1cccc(Cl)c1Cl | -5.6 | -5.6*
